“And” between values parts separate entries of the source, which are not always exact repeats. Identical values can stand only once. The campaign covered roughly 5,500 compounds. About 2,000 (36%) were called active. About 18% were inconclusive and are not listed. Cut-off read from the data, not from the text of the source: active = normalized growth mostly below about 0.91 (no sharp cut-off); inconclusive = no clear call, values can overlap the other calls; inactive = mostly above about 0.92. The list shows a part of the results.
Test: chemical genetic growth profiling, strain panel (AID 1159580);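 note: tested at 20 µM; growth read once vehicle control cultures reached saturation at 30 °C; 1 = growth at the plate median or of vehicle wells; lower values mean less growth of the strain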
Settings: S. cerevisiae deletion strains, growth OD

Measured: normalized growth

CC1(C)C(=O)C=C[C@@]2(C)C1C=C[C@]1(C)C2CC[C@@]2(C)[C@H](c3ccoc3)OC(=O)C3OC321 (some centres not stated)
active: locus YDR137W, strain rgp1, hits give low values 0.663 | locus YDR159W, strain sac3, hits give low values 0.843 | locus YDR392W, strain spt3, hits give low values 0.314 | locus YJL129C, strain trk1, hits give low values 0.867 | locus YLR039C, strain RIC1, hits give low values 0.624 | locus YLR262C, strain YPT6 (second series), hits give low values 0.67 | locus YLR320W, strain mms22, hits give low values 0.838 | locus YLR418C, strain cdc73, hits give low values 0.655 | locus YMR205C, strain PFK2, hits give low values 0.841 | locus YNL071W, strain lat1, hits give low values 0.695 | locus YNL307C, strain MCK1, hits give low values 0.867 | locus YOR184W, strain ser1, hits give low values 0.715
inactive: locus YAL013W, strain DEP1, hits give low values 0.949 | locus YAL021C, strain ccr4, hits give low values 1.02 | locus YAL026C, strain drs2, hits give low values 0.972 | locus YAL030W, strain snc1, hits give low values 0.985 | locus YBL061C, strain skt5, hits give low values 0.974 | locus YBR009C, strain hhf1, hits give low values 0.915 | locus YBR021W, strain FUR4, hits give low values 1.01 | locus YBR023C, strain chs3, hits give low values 0.981 | locus YBR171W, strain sec66, hits give low values 0.971 | locus YBR229C, strain ROT2, hits give low values 0.986 | locus YBR231C, strain swc5, hits give low values 1 | locus YBR279W, strain paf1, hits give low values 0.964 | locus YCL011C, strain gbp2, hits give low values 0.981 | locus YCL016C, strain dcc1, hits give low values 0.98 | locus YCL029C, strain bik1, hits give low values 0.986 | locus YCL061C, strain MRC1, hits give low values 0.971 | locus YCL069W, strain vba3, hits give low values 1 | locus YCR088W, strain abp1, hits give low values 1 | locus YDL005C, strain med2, hits give low values 0.988 | locus YDL035C, strain GPR1, hits give low values 0.979 | locus YDL040C, strain nat1, hits give low values 1 | locus YDL074C, strain BRE1, hits give low values 0.862 | locus YDL101C, strain DUN1, hits give low values 0.957 | locus YDL134C, strain PPH21, hits give low values 0.948 | locus YDL185W, strain tfp1, hits give low values 0.998 | locus YDL192W, strain arf1, hits give low values 0.94 | locus YDR001C, strain nth1, hits give low values 0.991 | locus YDR069C, strain doa4, hits give low values 1 | locus YDR101C, strain arx1, hits give low values 0.978 | locus YDR150W, strain NUM1, hits give low values 0.996 | locus YDR162C, strain NBP2, hits give low values 0.888 | locus YDR195W, strain ref2 1.02 | locus YDR297W, strain sur2, hits give low values 0.985 | locus YDR318W, strain mcm21, hits give low values 0.939 | locus YDR334W, strain swr1, hits give low values 0.983 | locus YDR335W, strain msn5, hits give low values 0.998 | locus YDR388W, hits give low values 0.984 | locus YDR502C, strain sam2, hits give low values 0.948 | locus YEL003W, strain gim4, hits give low values 0.979 | locus YEL037C, strain rad23, hits give low values 0.992 | locus YEL061C, strain CIN8 (second series), hits give low values 0.997 | locus YEL061C, strain CIN8, hits give low values 0.983 | locus YER015W, strain faa2, hits give low values 0.985 | locus YER016W, strain bim1, hits give low values 0.993 | locus YER110C, hits give low values 0.986 | locus YER111C, strain swi4, hits give low values 0.994 | locus YER155C, strain BEM2 (second series), hits give low values 0.894 | locus YER155C, strain BEM2, hits give low values 0.953 | locus YER167W, strain BCK2, hits give low values 0.976 | locus YFR010W, strain ubp6, hits give low values 1 | locus YGL078C, strain dbp3, hits give low values 0.993 | locus YGL086W, strain mad1, hits give low values 0.948 | locus YGL167C, strain pmr1, hits give low values 0.967 | locus YGL173C, strain kem1, hits give low values 0.97 | locus YGL227W, strain vid30, hits give low values 0.991 | locus YGL240W, strain doc1, hits give low values 1.02 | locus YGL248W, strain PDE1, hits give low values 0.974 | locus YGL253W, strain hxk2, hits give low values 0.992 | locus YGR135W, strain pre9, hits give low values 0.953 | locus YGR252W, strain gcn5, hits give low values 0.912 | locus YHR013C, strain ard1, hits give low values 0.916 | locus YHR027C, strain rpn1, hits give low values 0.971 | locus YHR030C, strain SLT2, hits give low values 0.915 | locus YHR079C, strain IRE1 (second series), hits give low values 0.977 | locus YHR079C, strain IRE1, hits give low values 0.943 | locus YHR094C, strain hxt1, hits give low values 0.989 | locus YHR129C, strain ARP1, hits give low values 0.926 | locus YHR142W, strain chs7, hits give low values 0.987 | locus YHR200W, strain rpn10, hits give low values 0.986 | locus YIL066C, strain RNR3, hits give low values 0.897 | locus YIL073C, strain SPO22, hits give low values 0.953 | locus YIL125W, strain kgd1, hits give low values 0.993 | locus YIR030C, strain dcg1, hits give low values 0.98 | locus YJL092W, strain hpr5, hits give low values 0.997 | locus YJL095W, strain BCK1 (second series), hits give low values 0.967 | locus YJL095W, strain BCK1, hits give low values 0.799 and 0.923 | locus YJL115W, strain asf1, hits give low values 1 | locus YJL134W, strain LCB3, hits give low values 0.997 | locus YJL154C, strain vps35, hits give low values 0.995 | locus YJL164C, strain tpk1, hits give low values 0.967 | locus YJL166W, strain qcr8, hits give low values 0.919 | locus YJL168C, strain set2, hits give low values 0.964 | locus YJL187C, strain SWE1 (second series), hits give low values 0.951 | locus YJL187C, strain SWE1, hits give low values 0.987 | locus YJR066W, strain TOR1, hits give low values 0.894 | locus YKL009W, strain mrt4, hits give low values 0.995 | locus YKL068W, hits give low values 0.998 | locus YKL085W, strain MDH1 (second series), hits give low values 0.985 | locus YKL085W, strain MDH1, hits give low values 0.985 | locus YKL160W, strain elf1, hits give low values 0.973 | locus YKL190W, strain CNB1, hits give low values 0.992 | locus YKR001C, strain vps1, hits give low values 0.949 | locus YKR026C, strain gcn3, hits give low values 0.995 | locus YKR091W, strain srl3, hits give low values 0.992 | locus YLL001W, strain dnm1, hits give low values 0.99 | locus YLL026W, hits give low values 0.986 | locus YLL041C, strain sdh2, hits give low values 0.989 | locus YLR027C, strain aat2, hits give low values 0.959 | locus YLR058C, strain SHM2, hits give low values 0.97 | locus YLR102C, strain apc9, hits give low values 0.992 | locus YLR113W, strain HOG1, hits give low values 0.957 | locus YLR221C, strain rsa3, hits give low values 0.959 | locus YLR258W, strain gsy2, hits give low values 0.997 | locus YLR268W, strain sec22, hits give low values 0.911 | locus YLR330W, strain CHS5, hits give low values 0.954 | locus YLR342W, strain FKS1, hits give low values 0.924 | locus YLR357W, strain rsc2, hits give low values 1.03 | locus YLR370C, strain arc18, hits give low values 0.988 | locus YLR371W, strain rom2, hits give low values 0.933 | locus YLR384C, strain iki3, hits give low values 0.99 | locus YML016C, strain PPZ1, hits give low values 0.991 | locus YML032C, strain rad52, hits give low values 0.944 | locus YML120C, strain ndi1, hits give low values 0.994 | locus YML124C, strain tub3, hits give low values 0.983 | locus YMR058W, strain fet3, hits give low values 0.976 | locus YMR078C, strain ctf18, hits give low values 0.956 | locus YMR125W, strain sto1, hits give low values 0.969 | locus YMR129W, hits give low values 0.984 | locus YMR223W, strain ubp8, hits give low values 0.963 | locus YMR231W, strain pep5, hits give low values 0.964 | locus YMR307W, strain GAS1, hits give low values 0.81 | locus YNL067W, strain RPL9B, hits give low values 0.973 | locus YNL183C, strain NPR1, hits give low values 0.921 | locus YNL209W, strain ssb2, hits give low values 0.984 | locus YNL233W, strain BNI4, hits give low values 0.955 | locus YNL248C, strain rpa49, hits give low values 0.978 | locus YNL250W, strain rad50, hits give low values 0.987 | locus YNL271C, strain bni1, hits give low values 0.983 | locus YNL298W, strain CLA4, hits give low values 0.989 | locus YNL322C, strain KRE1 (second series), hits give low values 1.01 | locus YNL322C, strain KRE1, hits give low values 0.983 | locus YNR049C, strain mso1, hits give low values 0.985 | locus YNR052C, strain pop2, hits give low values 0.951 | locus YOL006C, strain TOP1, hits give low values 0.959 | locus YOL012C, strain htz1 0.78 | locus YOL147C, strain pex11, hits give low values 0.961 | locus YOR001W, strain rrp6, hits give low values 0.991 | locus YOR061W, strain CKA2, hits give low values 0.983 | locus YOR069W, strain VPS5, hits give low values 0.992 | locus YOR070C, strain gyp1, hits give low values 0.952 | locus YOR080W, strain dia2, hits give low values 0.992 | locus YOR083W, strain WHI5, hits give low values 0.977 | locus YOR106W, strain vam3, hits give low values 0.972 | locus YOR136W, strain idh2, hits give low values 0.979 | locus YOR144C, strain elg1, hits give low values 0.957 | locus YOR231W, strain MKK1, hits give low values 0.936 | locus YOR265W, strain rbl2, hits give low values 0.986 | locus YOR270C, strain vph1, hits give low values 0.905 | locus YOR290C, strain snf2, hits give low values 0.938 | locus YOR316C, strain cot1, hits give low values 0.983 | locus YPL051W, strain arl3, hits give low values 0.945 | locus YPL078C, strain atp4, hits give low values 0.979 | locus YPL106C, strain sse1, hits give low values 0.942 | locus YPL240C, strain hsp82, hits give low values 0.985 | locus YPL256C, strain CLN2, hits give low values 0.92 | locus YPR119W, strain clb2, hits give low values 0.979 | locus YPR141C, strain kar3, hits give low values 0.977 | locus YPR163C, strain tif3, hits give low values 0.938 | locus YPR167C, strain met16, hits give low values 0.973 | strain wtn01, hits give low values 0.952

Source: PubChem BioAssay AID1159580 (chemical genetic matrix, 2015)
